Screens as filed in PubChem BioAssay.
A selection follows.
aSyn UTR act: Activators via SNCA 5'UTR binding, MLPCN. alpha-synuclein 5'UTR reporter, activators screen. activity score, % (tested at 7.5 µM), hits read low. hit rate 7.1% among 300,000; in the data active = activity score below about -60%
Numbers stand for hits.

Screening N/C(=N\OC(=O)c1ccc(Cl)cc1Cl)c1ccccn1 returned aSyn UTR act inactive.
`CC1CCCN(c2ccc(C(=O)NCc3ccccc3)cn2)C1` (stereo unspecified) gave aSyn UTR act -103.
For O=C(Cc1cccs1)NCc1cccc(Br)c1 the results were aSyn UTR act -112.
`CCS(=O)(=O)Nc1cccc(-c2nc3cccnc3s2)c1C` gave aSyn UTR act -98.5.
`O=C(NC(=S)Nc1cccc([N+](=O)[O-])c1)c1ccco1` gave aSyn UTR act -113.
`O=C(Nc1ccccc1F)c1ccc(-c2cccc([N+](=O)[O-])c2)o1` gave aSyn UTR act -141.
Cc1nn(-c2ccccc2)c(Cl)c1/C=N/Nc1nnc(C)c(=O)[nH]1 was read as aSyn UTR act -62.
O=C(Nc1ccccc1)Nc1ccc(F)cc1F was read as aSyn UTR act -115.
COCCn1c(C)cc(C(=O)CN2C(=O)NC3(CCCCCCC3)C2=O)c1C was read as aSyn UTR act -99.2.
For CC(=O)N(C)c1ccc(NC(=S)Nc2cccc3ccccc23)cc1 the results were aSyn UTR act -168.2.
For CCOc1ccc(C(=O)COC(=O)c2cc([N+](=O)[O-])ccc2N2CCOCC2)cc1 the results were aSyn UTR act -115.
CCc1ccc(C(=O)/C=C/c2ccc([N+](=O)[O-])o2)cc1 was read as aSyn UTR act -151.
For CCN(CC)CCCNc1nc2cc(OC)c(OC)cc2c2nc(-c3ccccc3)nn12 the results were aSyn UTR act -76.4.
C/C(=N/NC(=O)c1ccc(C)s1)c1ccncc1 was read as aSyn UTR act -87.
COc1ccc(/C=N/Nc2nnc(-c3ncc[nH]3)c3ccccc23)cc1 was read as aSyn UTR act -203.
COc1cccc(C(=O)Nc2ccc(N(C)C)cc2)c1OC was read as aSyn UTR act -214.
Screening O=[N+]([O-])c1ccc(Sc2cccc[n+]2[O-])c2nonc12 returned aSyn UTR act inactive.
O=c1c2cnn(-c3ccccc3)c2ncn1CCc1ccccc1 was read as aSyn UTR act -114.
`COc1ccc(NC(=O)NC2CCCCCCC2)cc1` gave aSyn UTR act -139.
`C/C(=N\NC(=O)C(C)n1nc(C)c([N+](=O)[O-])c1C)c1ccccc1O` (stereo unspecified) gave aSyn UTR act inactive.
For Cc1cc(NC(=O)C(C)C)ncc1NC(=O)c1ccccn1 the results were aSyn UTR act -87.6.
Screening O=C(NC(=S)Nc1cccc([N+](=O)[O-])c1)c1ccccc1 returned aSyn UTR act -170.
`CCCOc1cccc(C(=O)Nc2ccc(Br)cc2F)c1` gave aSyn UTR act -161.
`CCn1ccc(C(=O)Nc2ccc(Cl)cn2)n1` gave aSyn UTR act -137.
Screening C/C(=N\NC(=O)c1nnn(-c2nonc2N)c1C)c1ccc(OCc2ccccc2)cc1 returned aSyn UTR act -67.
`CN(C)c1ccc(NC(=O)c2ccc(Cn3cc([N+](=O)[O-])cn3)cc2)cc1` gave aSyn UTR act -73.
Screening CC(=O)c1cccc(NC(=S)NC(=O)c2ccc(C)cc2Cl)c1 returned aSyn UTR act -70.
`COc1ccccc1Oc1ccc(N/C=C/C(=O)c2ccco2)cc1` gave aSyn UTR act -199.
`CSc1ccccc1NC(=O)Nc1cccc(F)c1` gave aSyn UTR act -82.1.
Screening C/C(=N\NC(=O)c1ccccc1)c1ccccc1F returned aSyn UTR act -88.3.
O=C(NNC1=Nc2ccccc2SC1)c1ccc(Cl)cc1 was read as aSyn UTR act inactive.
For O=c1c2ccccc2nc(/C=C/c2c[nH]c3ccccc23)n1CCO the results were aSyn UTR act -160.0.
CN1CCSc2ccc(C(=O)Nc3ccc(Cl)cc3)cc21 was read as aSyn UTR act -215.0.
Screening O=C(NCCc1c[nH]c2ccccc12)c1ccc(F)cc1F returned aSyn UTR act -145.
Screening CSc1ccc(NC(=O)Nc2ccccc2C(N)=O)cc1 returned aSyn UTR act -92.0.
For O=C(O)CCc1ccc(S(=O)(=O)Nc2ccccc2C(=O)NCCc2ccccc2)cc1 the results were aSyn UTR act -118.
For COc1ccc2nc(/N=C(\N)NC(=O)C(C)(C)C)nc(C)c2c1 the results were aSyn UTR act -85.
For CC(C)OC(=O)CSc1nc2cc3c(cc2cc1C#N)OCO3 the results were aSyn UTR act -149.
`CC1CC1c1ccc(/C=C(\C#N)C(=O)Nc2ccccc2Cl)o1` (stereo unspecified) gave aSyn UTR act -192.
For CCS(=O)(=O)c1ccc(N=Nc2ccc(O)c3ncccc23)c(OC)c1 the results were aSyn UTR act inactive.
COc1ccc2[nH]c(-c3cccc(F)c3)cc(=O)c2c1 was read as aSyn UTR act inactive.
Screening S=c1[nH]nc(-c2cc3c(s2)-c2ccccc2CC3)o1 returned aSyn UTR act -123.
Screening CC(=O)Oc1ccc(C(=O)Nc2nnc(C)s2)cc1 returned aSyn UTR act -63.
`O=C(N/N=C1/CC2C=CCC12)c1ccco1` (stereo unspecified) gave aSyn UTR act -66.
`CCOC(=O)N/N=C/c1ccc(F)cc1F` gave aSyn UTR act -77.
For O=C1C(Cl)=C(N2CCOCC2)C(=O)N1CCc1ccccc1 the results were aSyn UTR act -212.
For CCN(CC)C(=O)C(C)N(C#N)c1nc(Cl)nc(N(C)C)n1 (stereo unspecified) the results were aSyn UTR act -121.8.
`COc1cc2c(cc1OC)-c1cc(NC3CCCCCCC3)nc(=O)n1CC2` gave aSyn UTR act inactive.
Screening NC(=NCCc1ccccc1)NC(=O)c1cc(Cl)ccc1O returned aSyn UTR act -108.1.
`Cc1cc(NC(=S)Nc2ccc(C)c(Cl)c2)n[nH]1` gave aSyn UTR act -110.2.
`Cn1c(NC(=S)Nc2ccccc2)nc2ccccc21` gave aSyn UTR act -99.
Screening c1ccc(OCCSc2nc3ccccc3[nH]2)cc1 returned aSyn UTR act -128.
Screening CC(C)CC(=O)Nc1ccc2ccccc2c1 returned aSyn UTR act -99.1.
Screening O=C(Nc1ccccc1)Nc1ccc2ncoc2c1 returned aSyn UTR act -119.0.
Cc1nc(SCCC(=O)O)c2cc(-c3ccccc3)sc2n1 was read as aSyn UTR act inactive.
For CCc1ccc(C(=O)CN2CCSC2=N)cc1 the results were aSyn UTR act -108.7.
Cc1ccc(Cn2c(O)c(N=NC(=S)Nc3ccccc3F)c3cc(S(=O)(=O)N4CCOCC4)ccc32)cc1 was read as aSyn UTR act inactive.
For CCC(=O)Nc1cc(C(=O)OCC(=O)c2ccccc2Cl)ccc1C the results were aSyn UTR act -168.
For CN(C)c1ncnc2c1ncn2C1OC(CO)C(O)C1O (stereo unspecified) the results were aSyn UTR act inactive.
For C[C@@H](C(=O)Nc1ccc2c(c1)OCCO2)n1nnc2ccccc2c1=O the results were aSyn UTR act -89.
`CCOC(=O)c1cc(-c2ccc(OC)cc2)n[nH]1` gave aSyn UTR act -73.
Screening Cc1cc(C)c2oc(-c3cccc(N)c3)nc2c1 returned aSyn UTR act -132.
O=C(CC1OC(=O)c2ccccc21)c1ccco1 (stereo unspecified) was read as aSyn UTR act -74.7.
`OCC1CCCN(C(=S)NCCc2ccccc2)C1` (stereo unspecified) gave aSyn UTR act -106.
Screening O=C(/C=C/Nc1ccc(F)cc1Br)c1ccccc1 returned aSyn UTR act inactive.
